Compound activity deposited in PubChem by National Center for Advancing Translational Sciences (NCATS).
FLuc counter = qHTS profiling assay for firefly luciferase inhibitor/activator using purifed enzyme and Km concentrations of substrates (counterscreen for miR-21 project) | Luciferin 4-monooxygenase (Photinus pyralis), P08659 | purified FLuc, Km substrates, luminescence inhibition | Potency, µM (highest dose often 57.5 µM), for the others: at the highest dose activity change, negative = inhibition, most hits filed as inhibitors | actives 6.9% (n = 360,000);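 note: plate controls were vehicle for no effect and reference inhibitor for full effect; nearly all actives have a fitted effect of over 55% in size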
Target sequence (P08659 whole entry, looked up): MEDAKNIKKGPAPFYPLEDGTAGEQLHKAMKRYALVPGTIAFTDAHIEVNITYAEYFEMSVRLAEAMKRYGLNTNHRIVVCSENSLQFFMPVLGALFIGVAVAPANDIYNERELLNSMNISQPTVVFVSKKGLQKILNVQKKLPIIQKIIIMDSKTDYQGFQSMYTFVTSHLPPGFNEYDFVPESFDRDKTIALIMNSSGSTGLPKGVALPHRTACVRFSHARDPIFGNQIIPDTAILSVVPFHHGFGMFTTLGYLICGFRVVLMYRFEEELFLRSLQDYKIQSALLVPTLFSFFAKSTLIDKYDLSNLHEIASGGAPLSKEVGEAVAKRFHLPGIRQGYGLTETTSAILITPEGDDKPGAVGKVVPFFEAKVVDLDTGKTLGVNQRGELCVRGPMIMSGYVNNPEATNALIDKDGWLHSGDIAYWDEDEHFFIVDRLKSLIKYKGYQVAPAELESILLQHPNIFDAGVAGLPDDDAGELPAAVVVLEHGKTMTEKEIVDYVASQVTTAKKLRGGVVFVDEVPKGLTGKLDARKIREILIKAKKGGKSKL
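Purified P. pyralis luciferase, 10 nM final, with Km-level 10 uM D-luciferin and 10 uM ATP in 50 mM Tris acetate pH 7.5, 10 mM Mg acetate, 0.01% Tween-20, 0.05% BSA; 6-point qHTS titration about 60 µM downward; luminescence read.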
ELG1 genotoxic = qHTS screen for small molecules that induce genotoxicity in human embryonic kidney (HEK293T) cells expressing luciferase-tagged ELG1 | HEK293T ELG1-luciferase reporter, luminescence, 16 h | actives 1.3% (n = 330,000) | Potency, µM (series often up to 46 µM), for inactives: at the highest dose activity change, positive = activation, hits mostly activators | AID 504466, 2011; note: % of control where 0% means no effect; nearly all actives have a fitted effect of over 60% in size
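After overnight (16 hr) compound treatment at 37 °C, ELG1-luciferase HEK293T cells were lysed with ONE-Glo; luminescence quantified 30 min later at room temperature.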
SMN2 splice up = qHTS Assay for Enhancers of SMN2 Splice Variant Expression | actives 2.8% (n = 210,000) | HEK293 SMN2-luciferase splicing reporter, luminescence, 30-36 h | Potency, µM (doses to about 46.1 µM), without a hit: at the top dose activity change, positive = activation, usual class: activators; note: % of control where 0% means no effect; nearly all actives have a fitted effect of over 55% in size
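HEK293 cells carry an SMN2 […]–luciferase reporter in which exon 7 inclusion puts luciferase in frame. Cells were plated 10-12 h before compound addition, then incubated 30-36 h at 37C. ONE-Glo luminescence was read; sodium butyrate at 4.5 mM final served as control.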
NPC1 prom act = qHTS Assay for NPC1 Promoter Activators; Huh7 NPC1 promoter luciferase reporter, 24 h; Potency, µM (highest dose often 9.22 µM), without a hit: top-dose activation, hits mostly activators; actives 2.4% (n = 320,000); AID 485313, 2010; note: % of control where 0% means no effect; nearly all actives have a fitted effect of over 60% in size
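Huh7 cells stably carrying NPC1 promoter–luciferase, plated in Opti-MEM with 10% FBS for 2 h, were exposed to compound in DMSO for 24 h at 37 °C; luciferase reagent was added for 10 min and luminescence read.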
ELG1 DNA repair = qHTS screen for small molecules that inhibit ELG1-dependent DNA repair in human embryonic kidney (HEK293T) cells expressing luciferase-tagged ELG1 | actives 2.3% (n = 330,000) | HEK293T ELG1-luciferase reporter, luminescence, 16 h; DNA damage induced by 5-fluorouridine | Potency, µM (highest dose often 46.1 µM), without a hit: top-dose activity change, negative = inhibition, most hits filed as inhibitors; note: % is set by controls: 0 for no effect and ±100 for the full control effect; nearly all actives have a fitted effect of over 55% in size
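Cells (2,000 per well) received 5-fluorouridine plus test compound or DMSO and were incubated 16 hr at 37 °C, 5% CO2. Luciferase activity was read by luminescence 30 min after ONE-Glo addition; signal suppression marked inhibition of damage-induced ELG1 function.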
Rab9 prom act = qHTS Assay for Rab9 Promoter Activators | Huh7 Rab9 promoter-luciferase reporter, luminescence, 24 h | Potency, µM (doses to about 9.22 µM), without a hit: top-dose activation, negative = inhibition, most hits filed as activators | actives 2.8% (n = 320,000) | AID 485297, 2010; note: % of control where 0% means no effect; nearly all actives have a fitted effect of over 60% in size
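Quantitative HTS format; Huh7 Rab9-luciferase reporter cells (1500/well) receive compound 2 h post-plating, incubate 24 h at 37 °C, then get luciferase reagent for 10 min before luminescence reading.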
* = called active by the depositor; ? = inconclusive; . = no result shown; [ ] = another dose, or the depositor's remark. This is a sample that favours compounds with a hit; in the whole collection about 9.2% have one here. Calls come from the whole dose curve; as a rule, active = well fitted curve in the direction sought with a large enough effect; inconclusive = small, poorly fitted or top-dose-only effect, or another doubt; inactive = no such curve, though single readings can be large; an effect the other way counts as inactive or inconclusive. Potency is the fitted concentration of half-maximal effect.

SMILES	FLuc counter	ELG1 genotoxic	SMN2 splice up	NPC1 prom act	ELG1 DNA repair	Rab9 prom act
Cc1ccc([N+](=O)[O-])cc1S(=O)(=O)N(C)C	.	.	-6%	0%[46.1 µM]	.	2%[46.1 µM]
O=C(c1ccc(Cn2c(=O)[nH]c3ccccc3c2=O)cc1)N1CCN(c2ccc(Cl)cc2)CC1	5%	-18%	-39%	1%	23µM*	-9%
Cc1ccc2c(CC(=O)NNC(=O)c3ccncc3)coc2c1	-10%	-4%	.	0%	?	-10%
Cc1ccc(-c2csc(-c3ccncc3)n2)cc1	11µM*	?	?	?	?	4µM*
O=C(Oc1cccc(Nc2ncnc3ccccc23)c1)c1ccccc1Cl	17µM*	?	-42%	-6%	?	-8%
Cc1ccccc1Nc1nc(-c2sc(NC(=O)c3cccc(Cl)c3)nc2C)cs1	?	0%	-18%	-1%	3%	0%
Cc1[nH]n(-c2ccccc2)c(=O)c1C(=O)c1ccccc1	-14%	-7%	.	-4%	?	0%
CC(C)Cn1nnnc1S(=O)(=O)CCc1ccccc1	.	.	18%	.	.	.
Cc1noc(C)c1S(=O)(=O)N(C)C[C@H]1Oc2ccc(NS(=O)(=O)c3ccccc3)cc2C(=O)N([C@H](C)CO)C[C@@H]1C	.	0%	.	.	?	.
COc1ccc2nc(NC(=O)CSCC(=O)Nc3cc(C)on3)sc2c1	17µM*	?	.	?	?	5µM*
Cc1c(NC(=O)C(C)OC(=O)c2ccc(NC(=O)CC#N)cc2)c(=O)n(-c2ccccc2)n1C (configuration not stated)	2%	-1%	.	-5%	9%	-3%
COc1ccccc1OCCOCCOc1ccc(C)cc1Br	-11%	0%	5%	-7%	1%	-3%
Cc1ccc(Nc2cc(C)nc(-c3ccccc3O)n2)cc1	24µM*	?	-14%	14%	?	18%
Cc1nn(Cc2ccc(C(=O)Nc3ccc(C(=O)OC(C)C)cc3)o2)c(C)c1Cl	-4%	2%	-68%	-4%	18µM*	-8%
COc1cc2c(cc1OC)[C@@H]1O[C@](c3ccsc3)(C2)Oc2cc(C)n(-c3ccccc3)c(=O)c21	2%[11.5 µM]	.	.	-10%[1.84 µM]	.	2%[1.84 µM]
COc1ccc(NC(=O)N2CCCC3(CCN(S(C)(=O)=O)CC3)C2)cc1	.	.	1%	.	.	.
CCOC(=O)Cc1csc(NC(=O)/C=C/c2ccccc2Cl)n1	1.2µM*	-7%	.	?	-13%	?
Cc1ccc(-n2ncc(C(=O)NCCc3ccccc3)c2C2CCN(C(=O)OC(C)(C)C)CC2)c(C)c1	-11%	.	.	.	.	.
Cc1cc(C)nc(NC(=O)/C=C/c2ccc3c(c2)OCO3)c1	2.1µM*	?	.	3.2µM*	?	2.5µM*
CC(C)/C=C1\CC/C(=C\c2cccnc2)C1=O	17µM*	2%	-34%	3%	?	1%
COc1ccc2c(c1)c1ncnc(N3CCN(Cc4ccc5c(c4)OCO5)CC3)c1n2C	3%	-17%	-23%	-11%	16µM*	-5%
CCOc1cccc2cc(C(=O)N3CCOCC3)c(=O)oc12	5%	3%	.	-4%	11%	-2%
C[C@@H](C(=O)NCc1c(F)cccc1Cl)N1C(=O)N2CCc3c([nH]c4ccccc34)[C@@]2(C)C1=O	6%	-2%	.	1%	?	-10%
CC(=O)c1ccc(NC(=O)CSc2nccn2Cc2ccco2)cc1	17µM*	.	.	.	.	.
CCOc1ccc(NC(=O)c2c(NCc3cccnc3)sc3c2CCC(C)C3)cc1 (configuration not stated)	-20%	.	.	.	.	.
SMILES	FLuc counter	ELG1 genotoxic	SMN2 splice up	NPC1 prom act	ELG1 DNA repair	Rab9 prom act
COc1cc(Cl)cc(C2NC(=S)NC(c3ccccc3)=C2C(C)=O)c1OCC(=O)O (configuration not stated)	-4%	-2%	.	-1%	10%	6%
O=c1oc2ccc(Cl)cc2cc1-c1nc(-c2cccs2)no1	2%	.	.	.	.	.
O=C(CN1C(=O)NC(Cc2ccccc2)C1=O)Nc1ccc(F)c(F)c1F (configuration not stated)	.	1%	.	-5%	-3%	0%
CCOc1ccc2nc(-c3ccccc3)[nH]c2c1	1.1µM*	?	14µM*	0.79µM*	?	?
COC(=O)c1c(-c2ccccc2)csc1NC(=O)c1ccco1	5.4µM*	2.3µM*	-1%	2.8µM*	?	?
CCOc1ccc2nc(N3CCCC(C(=O)NCCc4ccc(OCC)c(OCC)c4)C3)sc2c1 (configuration not stated)	?	.	15%	.	.	.
CCc1cc2c(SCC(=O)NC(=O)c3cccn3C)ncnc2s1	2%	9%	-22%	2%	1%	0%
Cc1cccnc1NC(=O)c1ccc2c(c1)OCO2	-22%	11%	.	-1%	?	3%
O=C(c1ccco1)N1CCN(c2ncnc3c(-c4ccc(Cl)cc4)nsc23)CC1	6µM*	?	.	1%	?	9%
Cc1nc2cc(OCc3cc(C(=O)NC(C)c4cnn(C)c4)no3)ccc2s1 (configuration not stated)	17µM*	-4%	.	12%	6%	27%
CC(C)Oc1cccc(C(=O)C2CCCN(C(=O)CCc3cnn(C)c3)C2)c1 (configuration not stated)	?	?	.	?	?	3.5µM*
CN(C)c1ccc(C(=O)OCC(=O)NCCNC(=O)COC(=O)c2ccc(N(C)C)cc2)cc1	4.8µM*	?	.	4µM*	?	1.4µM*
COc1ccc2c(c1)c(=O)oc1cc(O)ccc12	?	12%	.	2%	20%	10%
COC(=O)c1c(C)[nH]c(C(=O)OCc2csc(CC(=O)Nc3ccccc3C)n2)c1C	.	0%	.	.	8.2µM*	.
CCN(C(=O)C1=COCCO1)c1nc2c(C)cccc2s1	15µM*	21µM*	.	29%	?	?
Cc1ccc(NC(=O)/C(C#N)=C/c2ccccc2Cl)cc1C	11µM*	.	-7%	.	.	.
